# Laboratory results as given in PubChem BioAssay AID2283334 (EPA ToxCast).
# Results filed as inconclusive are left out. Calls of active or inactive are those of the source. Rule for the calls: active = hit-call score of the fitted dose curve at least 0.9, where 1 is the maximum; inactive = score below 0.9.
# Molecular target: Grik1 (gene 29559) (UniProt P22756)
# Test: NVS_IC_rKAR: NovaScreen (NVS) Ion Channel Assay for Kainic Acid Receptors (KAR)
# Outline: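 Radioligand displacement binding using rat forebrain membranes, 1 h incubation, filter-based scintillation counting. Screened in duplicate at 25 uM, with actives retested in concentration-response up to 50 uM; fitted against DMSO.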
# Chain of Grik1 (gene 29559) (P22756 whole entry, looked up): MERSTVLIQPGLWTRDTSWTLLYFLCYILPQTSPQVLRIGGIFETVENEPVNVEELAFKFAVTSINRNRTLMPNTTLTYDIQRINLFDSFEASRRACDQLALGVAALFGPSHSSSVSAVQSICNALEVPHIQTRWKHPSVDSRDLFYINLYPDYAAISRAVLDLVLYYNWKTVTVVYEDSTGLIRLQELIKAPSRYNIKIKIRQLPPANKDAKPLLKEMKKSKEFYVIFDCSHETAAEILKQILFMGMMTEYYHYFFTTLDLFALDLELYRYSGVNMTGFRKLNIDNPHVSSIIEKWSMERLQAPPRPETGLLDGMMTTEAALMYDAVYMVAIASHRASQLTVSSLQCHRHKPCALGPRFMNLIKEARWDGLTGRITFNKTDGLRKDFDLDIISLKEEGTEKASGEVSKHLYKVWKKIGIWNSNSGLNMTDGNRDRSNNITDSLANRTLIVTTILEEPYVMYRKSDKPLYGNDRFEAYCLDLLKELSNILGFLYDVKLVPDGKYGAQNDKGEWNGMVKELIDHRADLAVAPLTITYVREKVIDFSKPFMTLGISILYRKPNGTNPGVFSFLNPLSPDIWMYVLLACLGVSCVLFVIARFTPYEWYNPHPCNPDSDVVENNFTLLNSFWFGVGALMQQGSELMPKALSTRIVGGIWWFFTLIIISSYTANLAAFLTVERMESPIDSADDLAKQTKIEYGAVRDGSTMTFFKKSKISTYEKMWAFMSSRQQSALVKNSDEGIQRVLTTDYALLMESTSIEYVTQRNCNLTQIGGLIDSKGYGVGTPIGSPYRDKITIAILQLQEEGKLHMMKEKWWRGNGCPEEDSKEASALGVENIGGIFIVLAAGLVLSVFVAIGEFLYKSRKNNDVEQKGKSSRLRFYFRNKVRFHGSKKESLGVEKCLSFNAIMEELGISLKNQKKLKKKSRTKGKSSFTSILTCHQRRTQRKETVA
row,SMILES,AC50
1,CCCCCCC(C)OC(=O)COc1nc(F)c(Cl)c(N)c1Cl (configuration not stated),30.2 µM (active)
2,CCCCCCCCCCCCCCCCCC(=O)O,1.4 µM (active)
